Reference: the OligoGym collection

These sequences were tested against DNAJC8 (assay: pooled miR-30 sensor sort-seq; sequence = guide strand). Settings: shRNA.
In the case of TTGAGCTTCAATCTCTTCTTCC, the sensor-assay potency score (higher = more potent) was 0.0915.
TTTTTCTTGAGCTTCAATCTCT was tested, and the sensor-assay potency score (higher = more potent) was 0.129.
With TTTCTTCATCTGTAACTTCAGG the sensor-assay potency score (higher = more potent) was -0.78.
TTGTCTGTTTATATACAGCTTG was tested, and the sensor-assay potency score (higher = more potent) was -0.738.
Sequence TTGTCGTTTCCTTTCATGCATC has a sensor-assay potency score (higher = more potent) of -1.33.
With TTGGCTTGGAAGTTTCGCCAGC the sensor-assay potency score (higher = more potent) was -0.414.
In the case of TGTAACTTCAGGATCTATCTGA, the sensor-assay potency score (higher = more potent) was 0.809.

The sequences below were run against DNAL4 in the same assay as above. Settings: shRNA.
For TCTTTGATCATCTTGGCGGCGC, the sensor-assay potency score (higher = more potent) was -0.0929.
In the case of TATATAAATAAGACCGCTGTGT, the sensor-assay potency score (higher = more potent) was -0.264.
TCTCTTTGATCATCTTGGCGGC was tested, and the sensor-assay potency score (higher = more potent) was -0.315.
For TCTGCAGTCGCTTATAATCAGC, the sensor-assay potency score (higher = more potent) was -1.4.
TAGAGGAGGTTCTTCACCTCGT gave a sensor-assay potency score (higher = more potent) of 0.0799.
With ACTTCTTGTCCATTGTCTCTTT the sensor-assay potency score (higher = more potent) was -0.545.
With TTGTCTCTTTGATCATCTTGGC the sensor-assay potency score (higher = more potent) was -0.232.
Work on ATAATCAGCCTCATCTTTCTTC yielded a sensor-assay potency score (higher = more potent) of 0.738.
In the case of TCGTGGGTGATCTCAAACCCAA, the sensor-assay potency score (higher = more potent) was -1.47.
TTGTTGTTGGAGAATTTCTCAC gave a sensor-assay potency score (higher = more potent) of -0.596.
With ATTGTCTCTTTGATCATCTTGG the sensor-assay potency score (higher = more potent) was 0.417.

What follows are sequences tested against DNASE2B in the same assay as above. Settings: shRNA.
TACTCTTAGAGGCATATGCTTC was tested, and the sensor-assay potency score (higher = more potent) was -0.938.
TTTAATTGCTTTTATATTGTAG was tested, and the sensor-assay potency score (higher = more potent) was -0.233.
With ATAATCATAGCCTTCTTCCGGA the sensor-assay potency score (higher = more potent) was 0.631.
In the case of TTGTATATTAGATAGGCTGTGT, the sensor-assay potency score (higher = more potent) was 0.0611.
TCTAGTTGTAGAGTCTAGGTAC was tested, and the sensor-assay potency score (higher = more potent) was 0.705.
Sequence TAACAAGTGTGTCTTCAGCCGT has a sensor-assay potency score (higher = more potent) of -0.785.
With TTTTATATTGTAGACATGGTAA the sensor-assay potency score (higher = more potent) was -1.07.
TATAGCTGTTGTAATGTCCTTC showed a sensor-assay potency score (higher = more potent) of 0.757.
Work on TAGGTCTCCAATACATGTCCAG yielded a sensor-assay potency score (higher = more potent) of -0.704.
TTCTGTTAACAAGTGTGTCTTC was tested, and the sensor-assay potency score (higher = more potent) was -0.13.
With TTGAACTCTGTTCCACAGCAGT the sensor-assay potency score (higher = more potent) was -0.963.
Work on TTGGTGTGTCCATACTTTCTGC yielded a sensor-assay potency score (higher = more potent) of -0.698.

What follows are sequences tested against DNMT3L in the same assay as above. Settings: shRNA.
In the case of TTGAAATATTCTCTTAGGGGGA, the sensor-assay potency score (higher = more potent) was -0.387.
AACTGGAACAGGTACCAGCTGG showed a sensor-assay potency score (higher = more potent) of -0.764.
In the case of TGAACCTGGAGACTTCCGCAGC, the sensor-assay potency score (higher = more potent) was -0.928.
In the case of TTCTGTTGAAAAATACTTGAAA, the sensor-assay potency score (higher = more potent) was -0.77.
TGTGACATCAACCACATGCTTC gave a sensor-assay potency score (higher = more potent) of -0.297.
With ATGTCTTCTATATTTCGCTGGT the sensor-assay potency score (higher = more potent) was -0.668.
AATACTTGAAATATTCTCTTAG showed a sensor-assay potency score (higher = more potent) of 0.0137.
TATATTTCGCTGGTTAGCCTTG gave a sensor-assay potency score (higher = more potent) of -0.491.
TTGGTACCCGTCATCGTCGTAC gave a sensor-assay potency score (higher = more potent) of -0.554.
Sequence TGGAACTGGAACAGGTACCAGC has a sensor-assay potency score (higher = more potent) of -1.35.
